From PubChem
KB-3-1 cytotox: KB-3-1 parental cell cytotoxicity. Potency, µM (top dose mostly 46.1 µM), most hits filed as cytotoxic. KB-3-1 viability, CellTiter-Glo ATP luminescence, 72 h. 400,000 tested, 1.4% active; also: nearly all actives have a fitted effect of over 60% in size
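Parental KB-3-1 viability, qHTS format: 72 h compound exposure, 37 °C; CellTiter-Glo; media-only wells and DMSO plates as controls; concentration-effect fits on corrected data.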
HT1080 IDH1KD tx: HT-1080 IDH1 knockdown cell toxicity (counter line). 360,000 tested, 2% active. Potency, µM (titrated, usually from 46.1 µM), for the others: at the top dose activity, negative = toxicity, actives largely listed as cytotoxic. HT-1080 IDH1 knockdown viability, ATP luminescence, 48 h;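 also: 0% = DMSO wells and -100% = cell-free medium wells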
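Assay cells: HT-1080 with IDH1 knockdown, 750 per well, RPMI/5% FBS. Exposure: 48 h at 37 °C following 2 h pre-incubation. Read: CellTiter-Glo luminescence; fitted concentration-response, curve class assigned.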
HT1080-NT tox: kills 2HG-producing HT-1080-NT fibrosarcoma cells; HT-1080-NT fibrosarcoma viability, CellTiter-Glo ATP luminescence, 48 h; Potency, µM (doses to about 46.1 µM), for inactives: at the top dose activity, negative = less viability, hits mostly cytotoxic; 360,000 tested, 1.6% active; AID 686970;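 also: NT is the 2HG producing partner of a matched IDH1 knockdown line; 0% = DMSO-treated cells and -100% = media-only wells without cells; nearly all actives have a fitted effect of over 55% in size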
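Viability of the 2HG-overproducing fibrosarcoma line after 48 hours of compound exposure at 37 degrees C was determined by luminescence with CellTiter-Glo, and concentration-effect curves were then fitted and categorized.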
KB-V1 cytotox: kills drug-selected multidrug resistant KB-V1 cells; Potency, µM (doses to about 46.1 µM), actives largely listed as cytotoxic; KB-V1 MDR cells viability, CellTiter-Glo, 72 h; 400,000 tested, 3.4% active; AID 1347076; also: nearly all actives have a fitted effect of over 60% in size
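qHTS viability screen in drug-selected KB-V1 MDR cells: 72 h compound treatment at 37 degrees C, ATP luminescence end point.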
Active calls of the source: *. Compounds with a hit are over-represented: about 5.7% of the library has one in this group of screens. Calls follow the shape of the dose curve; as a rule, active = well fitted curve in the direction sought with a large enough effect; inconclusive = small, poorly fitted or top-dose-only effect, or another doubt; inactive = no such curve, though single readings can be large; an effect the other way counts as inactive or inconclusive. Unless noted, % is scaled to controls: 0 for no effect and ±100 for the full control effect; potency is read from the fitted curve at half-maximal effect.

`O=C1Nc2ccccc2/C1=C/c1cnc[nH]1` gave KB-3-1 cytotox inactive, HT1080 IDH1KD tx inconclusive, HT1080-NT tox -7% and KB-V1 cytotox inconclusive.
For CC1(C)Cc2c(c(N3CCOCC3)nc3snc(N)c23)CO1 the results were KB-3-1 cytotox 20µM*, HT1080 IDH1KD tx 20µM*, HT1080-NT tox 11µM* and KB-V1 cytotox inactive.
Screening Cc1nn(Cc2ccccc2Cl)c(Cl)c1C(=O)OCC(=O)NC(=O)NC1CCCCC1 returned KB-3-1 cytotox inactive, HT1080 IDH1KD tx -4%, HT1080-NT tox -5% and KB-V1 cytotox 16µM*.
Screening CC(C)N1CC=C(c2c[nH]c3ccccc23)CC1 returned KB-3-1 cytotox 2.1µM*, HT1080 IDH1KD tx -20%, HT1080-NT tox -16% and KB-V1 cytotox inactive.
For COCCNC(=O)c1c(NC(=O)c2ccco2)n(Cc2ccccc2)c2nc3ccccc3nc12 the results were KB-3-1 cytotox inactive, HT1080 IDH1KD tx -9%, HT1080-NT tox -19% and KB-V1 cytotox inactive.
For COc1cccc(CNCC(O)(c2ccc(Cl)cc2)c2ccc(Cl)cc2)c1 the results were KB-3-1 cytotox inconclusive, HT1080 IDH1KD tx inconclusive, HT1080-NT tox inconclusive and KB-V1 cytotox 15µM*.
`Cc1ccc(-c2cc(-c3ccc(C)cc3)[n+](-c3ccc(C(=O)[O-])cc3)c(-c3ccc(C)cc3)c2)cc1` gave KB-3-1 cytotox inactive, HT1080 IDH1KD tx -15%, HT1080-NT tox -17% and KB-V1 cytotox inactive.
`CCOC(=O)c1ccccc1C(=O)OCC` gave KB-3-1 cytotox inactive and KB-V1 cytotox inactive.
`CCCCC(CC)COP(=O)(OCC(CC)CCCC)OCC(CC)CCCC` (stereo not given) gave KB-3-1 cytotox inconclusive, HT1080 IDH1KD tx -4%, HT1080-NT tox inconclusive and KB-V1 cytotox inconclusive.
`CCOc1ccccc1N=C1SCCCN1C` gave KB-3-1 cytotox inactive, HT1080 IDH1KD tx -12%, HT1080-NT tox 10% and KB-V1 cytotox inactive.
Screening Cc1[nH]c2ccccc2c1C(=O)C(=O)N1CC2CC(C1)c1cccc(=O)n1C2 (stereo not given) returned KB-3-1 cytotox inactive, HT1080 IDH1KD tx -8%, HT1080-NT tox -15% and KB-V1 cytotox inactive.
For O=P(Oc1ccccc1)(Oc1ccccc1)C(Nc1ccccc1)c1ccccc1 (stereo not given) the results were KB-3-1 cytotox inconclusive, HT1080 IDH1KD tx -10%, HT1080-NT tox -27% and KB-V1 cytotox 13µM*.
CCC(C)C1NC(=O)C2CCCN2C(=O)C(CC(C)C)OC(=O)CCNC(=O)C(C)N(C)C(=O)C(C(C)C)N(C)C1=O (stereo not given) was read as KB-3-1 cytotox 4.6µM*, HT1080 IDH1KD tx 23µM*, HT1080-NT tox 18µM* and KB-V1 cytotox inactive.
`CCCCn1nnnc1C(CCSC)N1CCC2(CC1)C(=O)NCN2c1ccccc1` (stereo not given) gave KB-3-1 cytotox inactive, HT1080 IDH1KD tx 3%, HT1080-NT tox 0% and KB-V1 cytotox inactive.
Screening O=C(Nc1nccs1)c1c(O)c2c(n(Cc3ccco3)c1=O)CCCC2 returned KB-3-1 cytotox inconclusive, HT1080 IDH1KD tx -1%, HT1080-NT tox -6% and KB-V1 cytotox 12µM*.
`COC(=O)C1=C(c2ccc(OC(F)(F)F)cc2)C[C@@H]2CC[C@H]1N2C(=O)N1CCCC1` gave KB-3-1 cytotox inconclusive, HT1080 IDH1KD tx -8%, HT1080-NT tox inconclusive and KB-V1 cytotox inactive.
Screening COc1cc2c(c(OC)c1OC)-c1ccc(O)cc1[C@@H](NC(C)=O)CC2 returned KB-3-1 cytotox 0.016µM*, HT1080 IDH1KD tx 0.016µM*, HT1080-NT tox 0.033µM* and KB-V1 cytotox inactive.
`Cc1ccc(-c2cc(-c3ccc(C)cc3)[n+](-c3ccccc3)c(-c3ccc(C)cc3)c2)cc1` gave KB-3-1 cytotox 5.8µM*, HT1080 IDH1KD tx 7.3µM*, HT1080-NT tox 5.2µM* and KB-V1 cytotox inactive.
O=[N+]([O-])c1oc2ccc3ccccc3c2c1CCO was read as KB-3-1 cytotox inconclusive, HT1080 IDH1KD tx inconclusive, HT1080-NT tox inconclusive and KB-V1 cytotox 5.8µM*.
Screening Cc1cc(Br)cn2c(CC(=O)N3CCCCC3)c(-c3ccc(F)cc3)nc12 returned KB-3-1 cytotox inactive, HT1080 IDH1KD tx 4%, HT1080-NT tox 3% and KB-V1 cytotox inactive.
`Fc1cccc(-c2ccc3c(c2)CN(C(=S)NCCc2ccccc2)Cc2cnnn2-3)c1` gave KB-3-1 cytotox inactive, HT1080 IDH1KD tx -22%, HT1080-NT tox inconclusive and KB-V1 cytotox inconclusive.
